What all share (conditions): mRNA level, 48 h; actives raise or lower the signal
Read-out in experiment [1]: Apoptosis regulator Bcl-2 (Homo sapiens) (UniProt P10415)
Kind of experiment: LTEA_HepaRG_BCL2: Life Technologies and Expression Analysis (LTEA) Assay for Bcl-2 gene using HepaRG (AID 2283475). The procedure, abridged:
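Plated human HepaRG cells are exposed to test chemicals for 48 h across eight concentrations from 100 uM downward in half-log steps (0.5% DMSO). BCL2 expression is then measured by qRT-PCR with housekeeping normalisation and fitted bidirectionally against vehicle.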

Read-out in experiment [2]: Bcl-2 (BID) gene, BID (gene 637)
Kind of experiment: LTEA_HepaRG_BID: Life Technologies and Expression Analysis (LTEA) Assay for Bcl-2 (BID) gene using HepaRG (AID 2283476). Summed up: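 Cells are plated, cultured 48 h, switched to serum-free induction medium, then dosed 48 h (100 uM top, half-log steps, 0.5% DMSO). RNA is isolated and BID expression read by qRT-PCR.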

Read-out in experiment [3]: Caspase-3 (Homo sapiens) (UniProt P42574)
Kind of experiment: LTEA_HepaRG_CASP3: Life Technologies and Expression Analysis (LTEA) Assay for cysteine-aspartic acid protease (CASP3) using HepaRG (AID 2283477). The procedure, abridged: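 In HepaRG liver cells dosed for 48 h at up to 100 uM (eight-point, duplicate), CASP3 expression changes are scored by qRT-PCR. Activity is fitted in both directions with 0.5% DMSO as baseline.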

Read-out in experiment [4]: Cytochrome P450 (CYP24A1), CYP24A1 (gene 1591)
Kind of experiment: LTEA_HepaRG_CYP24A1: Life Technologies and Expression Analysis (LTEA) Assay for Cytochrome P450 (CYP24A1) using HepaRG (AID 2283478). The procedure, abridged:
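Human liver HepaRG cultures receive each chemical for 48 h across an eight-point half-log series topping at 100 uM in 0.5% DMSO. Induction or suppression of CYP24A1 mRNA is scored relative to vehicle after housekeeping-gene normalization.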

Read-out in experiment [5]: Cytochrome P450 (CYP1A2), CYP1A2 (gene 1544)
The experiment is described as follows: LTEA_HepaRG_CYP1A2: Life Technologies and Expression Analysis (LTEA) Assay for Cytochrome P450 (CYP1A2) using HepaRG (AID 2283479). The procedure, abridged: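 Assesses CYP1A2 mRNA in human HepaRG liver cells after 48 h chemical exposure at up to 100 uM. Values come from qRT-PCR with bidirectional curve fitting relative to DMSO.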

Read-out in experiment [6]: Cytochrome P450 (CYP2B6), CYP2B6 (gene 1555)
Kind of experiment: LTEA_HepaRG_CYP2B6: Life Technologies and Expression Analysis (LTEA) Assay for Cytochrome P450 (CYP2B6) using HepaRG (AID 2283481). Summed up:
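Using 48 h treatment of HepaRG cells in serum-free induction medium, concentrations spanned half-log steps from 100 uM in 0.5% DMSO vehicle. CYP2B6 mRNA induction or loss is scored by qRT-PCR against DMSO.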

Read-out in experiment [7]: Cytochrome P450 2C19 (Homo sapiens) (UniProt P33261)
The experiment is described as follows: LTEA_HepaRG_CYP2C19: Life Technologies and Expression Analysis (LTEA) Assay for CYP2C19 using HepaRG (AID 2283482). Summed up:
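Human HepaRG liver cells received test chemicals for 48 h (highest 100 uM, half-log dilutions in 0.5% DMSO). CYP2C19 mRNA induction or loss is read by multiplexed qRT-PCR and fitted in both directions versus vehicle.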

Read-out in experiment [8]: CYP2C8 (gene 1558)
Kind of experiment: LTEA_HepaRG_CYP2C8: Life Technologies and Expression Analysis (LTEA) Assay for CYP2C8 using HepaRG (AID 2283483). The procedure, abridged: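 HepaRG (human liver line), 48 h chemical exposure, 8-pt half-log series from 100 uM, 0.5% DMSO vehicle. Readout: CYP2C8 transcript by qRT-PCR, housekeeping-normalized. Bidirectional fit vs DMSO baseline.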

Read-out in experiment [9]: CYP2C9 (gene 1559)
Kind of experiment: LTEA_HepaRG_CYP2C9: Life Technologies and Expression Analysis (LTEA) Assay for CYP2C9 using HepaRG (AID 2283484). The procedure, abridged:
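HepaRG, 48 h dosing, 8-pt half-log series, top 100 uM, 0.5% DMSO vehicle. Read-out: CYP2C9 transcript by TaqMan qRT-PCR, housekeeping-normalized (ACTB/GAPDH/POLR2A). Gain or loss fitted vs DMSO baseline.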

Read-out in experiment [10]: CYP4A11 (gene 1579)
The experiment is described as follows: LTEA_HepaRG_CYP4A11: Life Technologies and Expression Analysis (LTEA) Assay for CYP4A11 using HepaRG (AID 2283486). Summed up:
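Readout is CYP4A11 mRNA induction or suppression (qRT-PCR, ACTB/GAPDH/POLR2A normalization) in human HepaRG cells after 48 h chemical treatment, concentrations to 100 uM in 0.5% DMSO, fitted bidirectionally against vehicle.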

Read-out in experiment [11]: DNA damage-inducible transcript 3 (DDIT3), DDIT3 (gene 1649)
The experiment is described as follows: LTEA_HepaRG_DDIT3: Life Technologies and Expression Analysis (LTEA) Assay for DNA damage-inducible transcript 3 (DDIT3) using HepaRG (AID 2283488). Summed up:
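Cells are human HepaRG liver cells treated for 48 h with eight half-log concentrations up to 100 uM in 0.5% DMSO. Transcript levels come from qRT-PCR normalized to three housekeeping genes, with activity fitted in both directions relative to vehicle.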

Read-out in experiment [12]: Pro-epidermal growth factor (Homo sapiens) (UniProt P01133)
Kind of experiment: LTEA_HepaRG_EGF: Life Technologies and Expression Analysis (LTEA) Assay for Epidermal growth factor (EGF) using HepaRG (AID 2283489). The procedure, abridged:
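EGF expression changes in human HepaRG cells are scored by bidirectional fitting relative to 0.5% DMSO controls. Chemicals are tested at eight half-log concentrations up to 100 uM for 48 h in serum-free induction medium.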

Read-out in experiment [13]: Early growth response protein 1 (EGR1) transcription factor, EGR1 (gene 1958)
Kind of experiment: LTEA_HepaRG_EGR1: Life Technologies and Expression Analysis (LTEA) Assay for Early growth response protein 1 (EGR1) transcription factor using HepaRG (AID 2283490). The procedure, abridged:
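HepaRG, 48 h exposure, 8-pt half-log series from 100 uM, 0.5% DMSO vehicle; EGR1 transcript by TaqMan qRT-PCR (Fluidigm array), housekeeping-normalized; bidirectional fit relative to DMSO baseline.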

Read-out in experiment [14]: Ezrin (EZR), EZR (gene 7430)
Kind of experiment: LTEA_HepaRG_EZR: Life Technologies and Expression Analysis (LTEA) Assay for Ezrin (EZR) using HepaRG (AID 2283491). Summed up:
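Read-out is EZR transcript level by qRT-PCR, normalized to three housekeeping genes and fitted bidirectionally against the DMSO control. Human HepaRG cells received test chemicals for 48 h at eight half-log concentrations up to 100 uM in 0.5% DMSO.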

Read-out in experiment [15]: CYP3A5 (gene 1577)
The experiment is described as follows: LTEA_HepaRG_CYP3A5: Life Technologies and Expression Analysis (LTEA) Assay for CYP3A5 using HepaRG (AID 2283493). The procedure, abridged: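 Human HepaRG hepatic cells receive 48 h chemical treatment at eight concentrations (half-log steps from 100 uM) in 0.5% DMSO. Expression of CYP3A5 is quantified by Fluidigm qRT-PCR and normalized to three reference genes.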

Read-out in experiment [16]: Fatty Acid-Binding Protein 1 (FABP1), FABP1 (gene 2168)
Kind of experiment: LTEA_HepaRG_FABP1: Life Technologies and Expression Analysis (LTEA) Assay for Fatty Acid-Binding Protein 1 (FABP1) using HepaRG (AID 2283494). Summed up:
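qRT-PCR readout of FABP1 transcript (normalized to three housekeeping genes) after 48 h chemical exposure of HepaRG cells; eight concentrations, half-log steps, max 100 uM, 0.5% DMSO vehicle; gain or loss fitted relative to DMSO baseline.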

Read-out in experiment [17]: cysteine-aspartic acid protease (CASP8), CASP8 (gene 841)
The experiment is described as follows: LTEA_HepaRG_CASP8: Life Technologies and Expression Analysis (LTEA) Assay for cysteine-aspartic acid protease (CASP8) using HepaRG (AID 2283480). Summed up:
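qRT-PCR readout of CASP8 mRNA, normalized to three housekeeping genes, after 48 h chemical exposure of HepaRG cells; 8-point half-log series, top 100 uM, 0.5% DMSO vehicle. Bidirectional curve fitting against DMSO baseline.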

Read-out in experiment [18]: CYP2E1 (gene 1571)
The experiment is described as follows: LTEA_HepaRG_CYP2E1: Life Technologies and Expression Analysis (LTEA) Assay for CYP2E1 using HepaRG (AID 2283485). The procedure, abridged: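 Readout is qRT-PCR of CYP2E1 mRNA, normalized to three housekeeping genes and fitted bidirectionally against 0.5% DMSO. HepaRG cells were dosed 48 h at eight concentrations, highest 100 uM with half-log dilutions.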

Read-out in experiment [19]: Cytochrome P450 3A4 (Homo sapiens) (UniProt P08684)
Kind of experiment: LTEA_HepaRG_CYP3A4: Life Technologies and Expression Analysis (LTEA) Assay for CYP3A4 using HepaRG (AID 2283487). The procedure, abridged: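 HepaRG, 48 h exposure, 8-pt CRC from 100 uM (half-log), 0.5% DMSO, duplicates; serum-free induction medium. Readout: CYP3A4 mRNA, qRT-PCR, ACTB/GAPDH/POLR2A normalization. Bidirectional fit vs DMSO.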

Read-out in experiment [20]: Cytochrome P450 3A7 (Homo sapiens) (UniProt P24462)
Kind of experiment: LTEA_HepaRG_CYP3A7: Life Technologies and Expression Analysis (LTEA) Assay for CYP3A7 using HepaRG (AID 2283492). The procedure, abridged: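 Cells were thawed, plated, cultured 48 h, then treated for a further 48 h with chemicals (eight-point half-log series from 100 uM, 0.5% DMSO). RNA was isolated and CYP3A7 expression quantified by qRT-PCR normalised to ACTB, GAPDH and POLR2A.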

SMILES strings stand for the structures. The source made the active and inactive calls. The calls were made as follows: active = hit-call score of the fitted dose curve at least 0.9, where 1 is the maximum; inactive = score below 0.9.

By AC50 is commonly meant the concentration at which the activity in the assay is half-maximal.

Sequence of Cytochrome P450 2C19 (Homo sapiens) (P33261 whole entry, looked up): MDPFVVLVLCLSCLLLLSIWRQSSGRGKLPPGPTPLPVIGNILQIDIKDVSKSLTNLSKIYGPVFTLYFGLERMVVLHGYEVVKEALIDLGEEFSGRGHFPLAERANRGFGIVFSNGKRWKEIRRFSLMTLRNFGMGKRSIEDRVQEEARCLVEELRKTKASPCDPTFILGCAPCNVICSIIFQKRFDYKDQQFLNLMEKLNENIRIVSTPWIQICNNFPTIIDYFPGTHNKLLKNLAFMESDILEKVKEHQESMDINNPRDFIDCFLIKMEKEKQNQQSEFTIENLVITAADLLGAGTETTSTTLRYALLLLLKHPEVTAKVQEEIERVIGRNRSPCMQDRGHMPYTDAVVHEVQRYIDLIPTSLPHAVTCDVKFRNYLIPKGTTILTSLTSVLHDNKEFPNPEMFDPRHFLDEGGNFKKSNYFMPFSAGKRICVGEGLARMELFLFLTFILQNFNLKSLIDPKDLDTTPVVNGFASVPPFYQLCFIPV
Sequence of Apoptosis regulator Bcl-2 (Homo sapiens) (P10415 whole entry, looked up): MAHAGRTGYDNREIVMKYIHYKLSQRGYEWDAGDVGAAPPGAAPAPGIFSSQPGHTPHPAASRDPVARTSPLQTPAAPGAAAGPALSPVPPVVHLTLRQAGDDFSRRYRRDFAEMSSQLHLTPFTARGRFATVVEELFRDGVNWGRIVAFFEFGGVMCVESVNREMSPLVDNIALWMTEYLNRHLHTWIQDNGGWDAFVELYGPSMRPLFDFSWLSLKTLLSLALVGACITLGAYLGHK
Sequence of Caspase-3 (Homo sapiens) (P42574 whole entry, looked up): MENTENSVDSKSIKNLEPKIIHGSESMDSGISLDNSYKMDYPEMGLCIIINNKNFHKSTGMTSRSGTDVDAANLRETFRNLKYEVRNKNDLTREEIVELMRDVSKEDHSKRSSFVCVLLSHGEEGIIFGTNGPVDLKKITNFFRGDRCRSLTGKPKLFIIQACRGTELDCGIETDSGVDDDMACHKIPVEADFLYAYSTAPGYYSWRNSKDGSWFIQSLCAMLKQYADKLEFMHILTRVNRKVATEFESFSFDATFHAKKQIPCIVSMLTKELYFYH
Sequence of Cytochrome P450 3A4 (Homo sapiens) (P08684 whole entry, looked up): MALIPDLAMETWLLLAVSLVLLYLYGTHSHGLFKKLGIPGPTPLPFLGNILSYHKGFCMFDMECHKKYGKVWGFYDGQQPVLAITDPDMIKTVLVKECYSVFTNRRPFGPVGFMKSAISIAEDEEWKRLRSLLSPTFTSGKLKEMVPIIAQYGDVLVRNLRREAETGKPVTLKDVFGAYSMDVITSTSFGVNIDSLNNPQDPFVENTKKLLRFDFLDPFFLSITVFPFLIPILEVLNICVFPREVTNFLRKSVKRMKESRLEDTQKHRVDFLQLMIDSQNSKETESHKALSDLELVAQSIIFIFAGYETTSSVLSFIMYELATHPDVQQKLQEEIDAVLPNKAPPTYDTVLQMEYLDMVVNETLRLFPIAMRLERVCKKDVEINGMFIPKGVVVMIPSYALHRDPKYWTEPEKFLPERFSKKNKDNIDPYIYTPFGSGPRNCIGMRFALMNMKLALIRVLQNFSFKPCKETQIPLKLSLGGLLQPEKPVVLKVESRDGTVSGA
Sequence of Cytochrome P450 3A7 (Homo sapiens) (P24462 whole entry, looked up): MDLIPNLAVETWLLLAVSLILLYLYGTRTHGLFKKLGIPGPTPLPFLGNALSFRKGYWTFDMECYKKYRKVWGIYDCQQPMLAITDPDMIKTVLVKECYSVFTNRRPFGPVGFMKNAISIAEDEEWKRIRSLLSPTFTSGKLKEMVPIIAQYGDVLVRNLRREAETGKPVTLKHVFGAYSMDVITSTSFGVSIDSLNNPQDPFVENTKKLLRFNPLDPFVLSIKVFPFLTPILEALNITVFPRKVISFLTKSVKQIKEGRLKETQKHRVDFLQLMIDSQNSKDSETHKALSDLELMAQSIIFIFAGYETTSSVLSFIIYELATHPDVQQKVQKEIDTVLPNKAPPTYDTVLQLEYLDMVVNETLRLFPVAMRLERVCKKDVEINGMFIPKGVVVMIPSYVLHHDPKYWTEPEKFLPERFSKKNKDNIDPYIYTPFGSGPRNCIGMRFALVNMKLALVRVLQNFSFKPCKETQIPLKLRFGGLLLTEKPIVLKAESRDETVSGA

Take `O=C(O)Cn1c(=O)n(Cc2ccc(Br)cc2F)c(=O)c2ccc(Cl)cc21`: the compound was classed as inactive in [1], in experiment [2], in [3], in experiment [4], in experiment [5] and in experiment [9]. Also, the compound was called inactive in experiment [10], in [11], in experiment [12], in experiment [13], in [14] and in [15]. For the same compound, the compound was called inactive in experiment [16]. The results for the AC50 in [6], in experiment [7] and in experiment [8] were 32.7 µM (active), 13 µM (active) and 17 µM (active), respectively.

With `O=c1c(-c2ccc(O)cc2)coc2cc(O)cc(O)c12`, the result in experiment [1], in experiment [2], in experiment [3], in [4], in [5] and in [17] was inactive. Besides, the compound was called inactive in [6], in experiment [7], in experiment [8], in [9], in experiment [18] and in experiment [10]. Besides, the compound was called inactive in experiment [19], in [11], in experiment [12], in [13], in [14] and in [15]. In experiment [16], the call was inactive.

Regarding `Cc1occc1C(=O)Nc1ccc(C(=O)N2CCC(F)(F)/C(=C\C(=O)N3CCC(N4CCCCC4)CC3)c3ccccc32)cc1`, the compound was classed as inactive in [1], in experiment [2], in experiment [3], in experiment [4], in experiment [19] and in experiment [12]. The call in experiment [13], in experiment [14], in experiment [20], in experiment [15] and in experiment [16] was inactive. Moreover, the AC50 is 18.4 µM (active) in experiment [5]; 47.4 µM (active) in experiment [6]; 43.7 µM (active) in experiment [7]; 56.5 µM (active) in [8]; 44.2 µM (active) in experiment [9]; 31.2 µM (active) in experiment [18]. Moreover, the AC50 is 49 µM (active) in experiment [10] and 42.3 µM (active) in experiment [11].

For the origin of these results see PubChem BioAssay (EPA / NIEHS).
